Data taken from paper PMC12820563, “FoxP3 forms a head-to-head dimer in vivo and stabilizes its multimerization on adjacent microsatellites”.
Over roughly 16,000 sequences, “rpm ratio (pull-down/input)” has its median near 0.5; the highest 2% begin near 5.5. The entries come from a sample that favours the highest values as a whole.

target: T1, MBP-FoxP3dN (Mus musculus, UniProt Q99JB6 188-423); assay: PD-seq (MBP pull-down with sequencing); 20 mM Tris-HCl pH 7.5, 100 mM NaCl, 1.5 mM MgCl2, 0.4 uM protein, 0.1 uM dsDNA library, 30 min, room temperature, amylose pull-down; high values mean tight binding; conditions: protein: recombinant; tags: His6-MBP; chain copies: 2; dsDNA, one strand shown
T1 sequence: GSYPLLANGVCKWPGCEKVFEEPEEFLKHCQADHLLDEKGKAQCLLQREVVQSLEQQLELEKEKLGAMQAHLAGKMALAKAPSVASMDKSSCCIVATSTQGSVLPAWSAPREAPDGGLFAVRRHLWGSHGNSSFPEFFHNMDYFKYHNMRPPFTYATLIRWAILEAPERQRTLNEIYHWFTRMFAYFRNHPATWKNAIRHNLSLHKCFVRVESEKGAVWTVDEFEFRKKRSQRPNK
In short: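 A fragment of mouse FoxP3 or FoxP1 without its N-terminus, carrying a His6-MBP tag and produced in E. coli, was combined at 0.4 µM with a 0.1 µM degenerate double-stranded DNA library filled in with Klenow. The mixture sat for 30 min at room temperature in Tris pH 7.5 buffer containing NaCl and MgCl2. Protein–DNA complexes were captured on amylose resin, washed three times, and the DNA was freed with proteinase K, barcoded by PCR and sequenced on Illumina. Binding is expressed as reads-per-million enrichment of pull-down over input, with replicates pooled.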

Sequence | binding signal
GATGATTGTTCTCCCAGCTGATGAATTTCGCAACTCGAGTAAACAAATTTTCCTAATCTTTCTGTTCAAGCGCCATCTAC | 5.53 RPM ratio (pull-down/input)
GATGATTGTTCTCCCAGCTGATGAATTTCTCCACTCGAGTAAACAAATTTTCCTAATCTTTCTGTTCAAGCGCCATCTAC | 0.272 RPM ratio (pull-down/input)
GATGATTGTTCTCCCAGCTGATGAATTTTTGCATTCGAGTAAACAAATTTTCCTAATCTTTCTGTTCAAGCGCCATCTAC | 6.58 RPM ratio (pull-down/input)
GATGATTGTTCTCCCAGCTGATGAATTGTTGTTCTCGAGTAAACAAATTTTCCTAATCTTTCTGTTCAAGCGCCATCTAC | 7.17 RPM ratio (pull-down/input)
GATGATTGTTCTCCCAGCTGATGAATTTCTTGCCTCGAGTAAACAAATTTTCCTAATCTTTCTGTTCAAGCGCCATCTAC | 0.494 RPM ratio (pull-down/input)
GATGATTGTTCTCCCAGCTGATGAATTGTTTTCTTCGAGTAAACAAATTTTCCTAATCTTTCTGTTCAAGCGCCATCTAC | 4.15 RPM ratio (pull-down/input)
GATGATTGTTCTCCCAGCTGATGAATTTAAGGATTCGAGTAAACAAATTTTCCTAATCTTTCTGTTCAAGCGCCATCTAC | 0.302 RPM ratio (pull-down/input)
GATGATTGTTCTCCCAGCTGATGAATTGTTTTACTCGAGTAAACAAATTTTCCTAATCTTTCTGTTCAAGCGCCATCTAC | 1.55 RPM ratio (pull-down/input)
GATGATTGTTCTCCCAGCTGATGAATTATGCATCTCGAGTAAACAAATTTTCCTAATCTTTCTGTTCAAGCGCCATCTAC | 7.47 RPM ratio (pull-down/input)
GATGATTGTTCTCCCAGCTGATGAATTTCCACGATCGAGTAAACAAATTTTCCTAATCTTTCTGTTCAAGCGCCATCTAC | 0.211 RPM ratio (pull-down/input)
GATGATTGTTCTCCCAGCTGATGAATTTCTCGCATCGAGTAAACAAATTTTCCTAATCTTTCTGTTCAAGCGCCATCTAC | 0.861 RPM ratio (pull-down/input)
GATGATTGTTCTCCCAGCTGATGAATTTGAATTTTCGAGTAAACAAATTTTCCTAATCTTTCTGTTCAAGCGCCATCTAC | 0.538 RPM ratio (pull-down/input)
GATGATTGTTCTCCCAGCTGATGAATTCGCATCCTCGAGTAAACAAATTTTCCTAATCTTTCTGTTCAAGCGCCATCTAC | 5.74 RPM ratio (pull-down/input)
GATGATTGTTCTCCCAGCTGATGAATTTCCTGTGTCGAGTAAACAAATTTTCCTAATCTTTCTGTTCAAGCGCCATCTAC | 0.352 RPM ratio (pull-down/input)
GATGATTGTTCTCCCAGCTGATGAATTTAATTTGTCGAGTAAACAAATTTTCCTAATCTTTCTGTTCAAGCGCCATCTAC | 3.39 RPM ratio (pull-down/input)
GATGATTGTTCTCCCAGCTGATGAATTCAAAACCTCGAGTAAACAAATTTTCCTAATCTTTCTGTTCAAGCGCCATCTAC | 0.276 RPM ratio (pull-down/input)

Sequence | binding signal
GATGATTGTTCTCCCAGCTGATGAATTATTTTACTCGAGTAAACAAATTTTCCTAATCTTTCTGTTCAAGCGCCATCTAC | 0.529 RPM ratio (pull-down/input)
GATGATTGTTCTCCCAGCTGATGAATTGGGCAGCTCGAGTAAACAAATTTTCCTAATCTTTCTGTTCAAGCGCCATCTAC | 0.963 RPM ratio (pull-down/input)
GATGATTGTTCTCCCAGCTGATGAATTTGGCATTTCGAGTAAACAAATTTTCCTAATCTTTCTGTTCAAGCGCCATCTAC | 6.16 RPM ratio (pull-down/input)
GATGATTGTTCTCCCAGCTGATGAATTGAGCATTTCGAGTAAACAAATTTTCCTAATCTTTCTGTTCAAGCGCCATCTAC | 6.08 RPM ratio (pull-down/input)
GATGATTGTTCTCCCAGCTGATGAATTGCAACAATCGAGTAAACAAATTTTCCTAATCTTTCTGTTCAAGCGCCATCTAC | 7.74 RPM ratio (pull-down/input)
GATGATTGTTCTCCCAGCTGATGAATTTGACGAGTCGAGTAAACAAATTTTCCTAATCTTTCTGTTCAAGCGCCATCTAC | 0.235 RPM ratio (pull-down/input)
GATGATTGTTCTCCCAGCTGATGAATTCCCGTCTTCGAGTAAACAAATTTTCCTAATCTTTCTGTTCAAGCGCCATCTAC | 0.33 RPM ratio (pull-down/input)
GATGATTGTTCTCCCAGCTGATGAATTACTTGTTTCGAGTAAACAAATTTTCCTAATCTTTCTGTTCAAGCGCCATCTAC | 0.804 RPM ratio (pull-down/input)
GATGATTGTTCTCCCAGCTGATGAATTTTTTGGCTCGAGTAAACAAATTTTCCTAATCTTTCTGTTCAAGCGCCATCTAC | 0.204 RPM ratio (pull-down/input)
GATGATTGTTCTCCCAGCTGATGAATTCTTAATCTCGAGTAAACAAATTTTCCTAATCTTTCTGTTCAAGCGCCATCTAC | 0.28 RPM ratio (pull-down/input)
GATGATTGTTCTCCCAGCTGATGAATTGCAATCATCGAGTAAACAAATTTTCCTAATCTTTCTGTTCAAGCGCCATCTAC | 2.79 RPM ratio (pull-down/input)
GATGATTGTTCTCCCAGCTGATGAATTTGCCCATTCGAGTAAACAAATTTTCCTAATCTTTCTGTTCAAGCGCCATCTAC | 0.615 RPM ratio (pull-down/input)
GATGATTGTTCTCCCAGCTGATGAATTGAATGTGTCGAGTAAACAAATTTTCCTAATCTTTCTGTTCAAGCGCCATCTAC | 1.26 RPM ratio (pull-down/input)
GATGATTGTTCTCCCAGCTGATGAATTCCGCGCCTCGAGTAAACAAATTTTCCTAATCTTTCTGTTCAAGCGCCATCTAC | 1.68 RPM ratio (pull-down/input)
GATGATTGTTCTCCCAGCTGATGAATTTTGTTACTCGAGTAAACAAATTTTCCTAATCTTTCTGTTCAAGCGCCATCTAC | 3.84 RPM ratio (pull-down/input)
GATGATTGTTCTCCCAGCTGATGAATTCCGCACTTCGAGTAAACAAATTTTCCTAATCTTTCTGTTCAAGCGCCATCTAC | 1.22 RPM ratio (pull-down/input)
